In ChEMBL document CHEMBL3988442, “University of Dundee, Small-Polar-MMV Screening Library” (2021):
For some assays here: Potency and affinity values are given separately.

Tests used:
Parameters in all cases: scale not given: direction of the effect not stated beside the values
[1] = molecular target: Protein translocase subunit SecA (Escherichia coli (strain K12)) (UniProt P10408); experiment: Assay to Identify E. coli SecA ATPase Inhibitors; format: functional; settings: 30 µM
[2] = molecular target: T1, Ubiquitin-activating enzyme e1, putative (Leishmania donovani (strain BPK282A1)) (UniProt E9BSI1); experiment: Leishmania donovani Ubiquitin Activating Enzyme (LdE1); format: functional; settings: 30 µM
T1 sequence (whole entry): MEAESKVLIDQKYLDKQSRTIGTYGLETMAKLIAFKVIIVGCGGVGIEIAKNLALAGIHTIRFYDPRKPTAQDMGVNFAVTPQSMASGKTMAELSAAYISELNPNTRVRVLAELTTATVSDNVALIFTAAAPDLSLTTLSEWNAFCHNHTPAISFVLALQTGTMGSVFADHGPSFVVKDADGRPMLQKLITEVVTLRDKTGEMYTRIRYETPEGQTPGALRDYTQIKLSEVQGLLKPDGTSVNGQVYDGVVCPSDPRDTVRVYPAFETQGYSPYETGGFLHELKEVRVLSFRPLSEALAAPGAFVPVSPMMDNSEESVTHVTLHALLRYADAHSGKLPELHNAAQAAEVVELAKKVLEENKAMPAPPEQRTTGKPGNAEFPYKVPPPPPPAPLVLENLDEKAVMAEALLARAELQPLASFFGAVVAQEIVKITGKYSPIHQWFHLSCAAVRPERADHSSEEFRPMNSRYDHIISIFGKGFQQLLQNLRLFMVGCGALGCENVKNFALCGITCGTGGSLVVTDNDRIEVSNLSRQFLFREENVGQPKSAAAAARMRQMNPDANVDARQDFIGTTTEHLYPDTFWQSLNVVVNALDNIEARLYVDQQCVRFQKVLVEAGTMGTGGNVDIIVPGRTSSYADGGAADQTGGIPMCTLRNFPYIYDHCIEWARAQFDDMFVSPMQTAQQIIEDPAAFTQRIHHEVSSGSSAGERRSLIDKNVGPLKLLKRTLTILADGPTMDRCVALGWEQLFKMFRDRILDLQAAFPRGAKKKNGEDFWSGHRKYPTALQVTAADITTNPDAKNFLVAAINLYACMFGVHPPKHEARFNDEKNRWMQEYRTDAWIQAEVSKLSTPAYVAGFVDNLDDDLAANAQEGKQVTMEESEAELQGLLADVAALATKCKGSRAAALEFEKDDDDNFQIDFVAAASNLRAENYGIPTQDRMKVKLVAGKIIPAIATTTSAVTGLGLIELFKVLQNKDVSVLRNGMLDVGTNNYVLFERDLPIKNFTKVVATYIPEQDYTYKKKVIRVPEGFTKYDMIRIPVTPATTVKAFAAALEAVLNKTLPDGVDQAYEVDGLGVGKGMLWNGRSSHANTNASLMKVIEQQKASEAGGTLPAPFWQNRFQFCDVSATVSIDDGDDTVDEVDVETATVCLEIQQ

[3] = molecular target: AMP-activated protein kinase, AMPK (Homo sapiens) (UniProt P54646+O43741+P54619+Q9UGJ0+Q9Y478+Q13131+Q9UGI9); experiment: AMP-dependent Kinase enzyme assay. An in vitro enzyme assay that detects ADP turnover that is directly proportional to AMPK activity. This uses naive AMPK that is activated during the assay with MK-8722; format: functional; settings: 30 µM
[4] = molecular target: Sialic acid-binding Ig-like lectin 9 (Homo sapiens) (UniProt Q9Y336); experiment: Hs-Siglec9 ALPHAscreen SOP 20170721; settings: 10 µM
Sialic acid-binding Ig-like lectin 9 (Homo sapiens), sequence (Q9Y336 whole entry): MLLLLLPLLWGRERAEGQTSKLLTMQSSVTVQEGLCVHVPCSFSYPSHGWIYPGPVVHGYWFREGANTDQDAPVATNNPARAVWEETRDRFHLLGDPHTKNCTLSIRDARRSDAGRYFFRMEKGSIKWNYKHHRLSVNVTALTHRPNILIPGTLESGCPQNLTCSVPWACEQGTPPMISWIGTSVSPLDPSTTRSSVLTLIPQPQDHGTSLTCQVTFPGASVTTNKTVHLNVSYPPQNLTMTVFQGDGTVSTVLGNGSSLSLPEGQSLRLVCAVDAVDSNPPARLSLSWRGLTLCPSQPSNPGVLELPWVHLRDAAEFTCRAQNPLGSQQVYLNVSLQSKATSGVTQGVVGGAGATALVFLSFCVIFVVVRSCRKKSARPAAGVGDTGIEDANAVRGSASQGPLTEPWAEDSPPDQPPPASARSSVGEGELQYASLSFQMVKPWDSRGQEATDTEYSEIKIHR

Trypanosoma cruzi = experiment: Trypanosoma cruzi phosphomannomutase and mannose-1-phosphate guanylyltransferase assay; format: functional; settings: 10 µM
[5] = molecular target: T2, Arginase-2, mitochondrial (Homo sapiens) (UniProt P78540); experiment: in vitro enzyme assay to detect the production of urea directly proportional to the activity of Arginase II; format: functional; settings: 33.3 µM; note: in the data most compounds retested in dose-response had high values
T2 sequence (whole entry): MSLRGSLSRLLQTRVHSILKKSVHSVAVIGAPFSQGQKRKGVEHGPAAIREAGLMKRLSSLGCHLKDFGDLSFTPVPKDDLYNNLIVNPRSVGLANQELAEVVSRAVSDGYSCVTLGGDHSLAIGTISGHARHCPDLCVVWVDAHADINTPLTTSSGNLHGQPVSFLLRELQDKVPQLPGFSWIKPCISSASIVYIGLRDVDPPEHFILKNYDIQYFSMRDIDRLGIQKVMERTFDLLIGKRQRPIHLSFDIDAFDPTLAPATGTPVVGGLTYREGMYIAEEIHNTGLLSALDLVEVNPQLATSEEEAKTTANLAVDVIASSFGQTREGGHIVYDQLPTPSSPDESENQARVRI

[6] = molecular target: T3, Proteasome subunit beta (Trypanosoma cruzi) (UniProt O96673); experiment: Trypanosoma cruzi proteasome chymotrypsin-like activity (TcProtChymo) assay.; note: in the data most compounds retested in dose-response had high values; format: functional; settings: 9.37 µM
T3 sequence (whole entry): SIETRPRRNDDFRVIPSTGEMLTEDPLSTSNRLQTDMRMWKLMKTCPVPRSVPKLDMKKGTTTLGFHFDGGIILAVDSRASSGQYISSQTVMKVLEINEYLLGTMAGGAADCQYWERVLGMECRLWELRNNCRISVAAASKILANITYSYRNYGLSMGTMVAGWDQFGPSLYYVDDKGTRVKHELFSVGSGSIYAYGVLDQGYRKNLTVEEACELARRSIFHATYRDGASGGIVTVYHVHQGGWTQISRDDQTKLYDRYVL

Homo sapiens = organism: Homo sapiens; experiment: To identify inhibition of the IFN signalling (Jak-Stat) pathway via expression of an eGFP reporter gene under the control of an IFN-stimulated response element (ISRE) containing MxA promoter.; format: functional; settings: 30 µM
[7] = molecular target: T4, Tyrosyl-tRNA synthetase, putative (Trypanosoma cruzi (strain CL Brener)) (UniProt Q4DSP6); experiment: Trypanosoma cruzi tyrosyl tRNA synthetase (TcYRS) _High Tyrosine SOP; format: functional; settings: 30 µM; note: in the data most compounds retested in dose-response had high values
T4 sequence (whole entry): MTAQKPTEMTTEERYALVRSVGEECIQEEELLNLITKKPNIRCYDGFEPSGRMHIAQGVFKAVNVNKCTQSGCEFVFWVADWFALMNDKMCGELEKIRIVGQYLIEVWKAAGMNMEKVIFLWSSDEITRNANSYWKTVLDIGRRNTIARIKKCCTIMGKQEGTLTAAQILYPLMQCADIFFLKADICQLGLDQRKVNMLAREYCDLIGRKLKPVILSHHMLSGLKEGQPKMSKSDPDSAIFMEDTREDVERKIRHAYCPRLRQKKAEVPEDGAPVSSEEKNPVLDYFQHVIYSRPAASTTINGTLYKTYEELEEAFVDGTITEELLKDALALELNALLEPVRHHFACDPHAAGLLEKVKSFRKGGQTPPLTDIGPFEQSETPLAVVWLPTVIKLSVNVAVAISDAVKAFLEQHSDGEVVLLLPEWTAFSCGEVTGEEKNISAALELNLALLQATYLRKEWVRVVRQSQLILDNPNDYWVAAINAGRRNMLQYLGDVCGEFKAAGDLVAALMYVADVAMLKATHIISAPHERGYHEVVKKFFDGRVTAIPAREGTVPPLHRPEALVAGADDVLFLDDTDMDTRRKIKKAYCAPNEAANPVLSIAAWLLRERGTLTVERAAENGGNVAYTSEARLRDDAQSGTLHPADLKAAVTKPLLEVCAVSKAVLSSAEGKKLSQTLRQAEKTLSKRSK

[8] = molecular target: T4, Tyrosyl-tRNA synthetase, putative (Trypanosoma cruzi (strain CL Brener)); experiment: Trypanosoma cruzi tyrosyl tRNA synthetase (TcYRS) SOP; format: functional; settings: 30 µM
[9] = molecular target: Chromo domain-containing protein 1 (Saccharomyces cerevisiae (strain ATCC 204508 / S288c) (Baker's yeast)) (UniProt P32657); experiment: ScCHD-1 Enzyme Inhibition Assay; format: functional; settings: 30 µM; note: in the data most compounds retested in dose-response had high values
Chromo domain-containing protein 1 (Saccharomyces cerevisiae (strain ATCC 204508 / S288c) (Baker's yeast)), sequence (P32657 whole entry, the tested form may be a part): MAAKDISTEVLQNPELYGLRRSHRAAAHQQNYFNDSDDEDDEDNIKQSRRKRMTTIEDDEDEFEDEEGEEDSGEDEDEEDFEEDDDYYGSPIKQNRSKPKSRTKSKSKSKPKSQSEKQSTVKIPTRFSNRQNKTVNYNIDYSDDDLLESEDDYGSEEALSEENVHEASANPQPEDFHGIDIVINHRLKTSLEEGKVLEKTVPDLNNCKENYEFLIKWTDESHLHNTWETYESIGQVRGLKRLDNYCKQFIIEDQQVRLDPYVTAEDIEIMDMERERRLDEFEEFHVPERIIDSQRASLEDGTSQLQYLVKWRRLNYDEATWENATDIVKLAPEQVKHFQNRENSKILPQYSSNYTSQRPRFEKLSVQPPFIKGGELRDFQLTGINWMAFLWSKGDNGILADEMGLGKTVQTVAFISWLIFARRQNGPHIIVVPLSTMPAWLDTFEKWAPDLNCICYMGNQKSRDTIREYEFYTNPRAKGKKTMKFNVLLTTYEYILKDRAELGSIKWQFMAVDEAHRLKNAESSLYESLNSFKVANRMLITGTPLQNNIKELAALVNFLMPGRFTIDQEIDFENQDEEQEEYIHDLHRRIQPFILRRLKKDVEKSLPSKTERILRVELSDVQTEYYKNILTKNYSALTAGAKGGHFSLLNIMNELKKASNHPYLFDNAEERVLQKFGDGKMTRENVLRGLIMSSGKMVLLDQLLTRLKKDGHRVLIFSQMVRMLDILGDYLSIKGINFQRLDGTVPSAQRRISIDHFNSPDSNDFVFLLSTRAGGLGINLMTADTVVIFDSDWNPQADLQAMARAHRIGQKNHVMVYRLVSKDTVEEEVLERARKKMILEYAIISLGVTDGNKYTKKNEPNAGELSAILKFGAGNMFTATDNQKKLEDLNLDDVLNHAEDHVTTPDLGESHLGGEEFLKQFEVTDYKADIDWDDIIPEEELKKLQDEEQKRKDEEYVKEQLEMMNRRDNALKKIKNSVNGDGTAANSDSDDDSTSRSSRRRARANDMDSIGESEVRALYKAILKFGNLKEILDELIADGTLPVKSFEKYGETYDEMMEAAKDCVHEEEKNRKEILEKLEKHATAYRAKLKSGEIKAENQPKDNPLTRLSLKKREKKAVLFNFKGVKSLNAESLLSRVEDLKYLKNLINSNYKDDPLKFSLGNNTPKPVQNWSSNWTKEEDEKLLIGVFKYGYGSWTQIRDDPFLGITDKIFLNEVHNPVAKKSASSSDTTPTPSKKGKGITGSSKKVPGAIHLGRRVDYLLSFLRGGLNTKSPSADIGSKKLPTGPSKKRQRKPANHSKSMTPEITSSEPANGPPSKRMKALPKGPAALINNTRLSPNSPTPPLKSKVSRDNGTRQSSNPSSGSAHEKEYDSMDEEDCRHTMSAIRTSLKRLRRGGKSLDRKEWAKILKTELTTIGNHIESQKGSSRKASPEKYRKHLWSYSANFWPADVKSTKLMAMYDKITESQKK

Protein translocase subunit SecA (Escherichia coli (strain K12)), sequence (P10408 whole entry): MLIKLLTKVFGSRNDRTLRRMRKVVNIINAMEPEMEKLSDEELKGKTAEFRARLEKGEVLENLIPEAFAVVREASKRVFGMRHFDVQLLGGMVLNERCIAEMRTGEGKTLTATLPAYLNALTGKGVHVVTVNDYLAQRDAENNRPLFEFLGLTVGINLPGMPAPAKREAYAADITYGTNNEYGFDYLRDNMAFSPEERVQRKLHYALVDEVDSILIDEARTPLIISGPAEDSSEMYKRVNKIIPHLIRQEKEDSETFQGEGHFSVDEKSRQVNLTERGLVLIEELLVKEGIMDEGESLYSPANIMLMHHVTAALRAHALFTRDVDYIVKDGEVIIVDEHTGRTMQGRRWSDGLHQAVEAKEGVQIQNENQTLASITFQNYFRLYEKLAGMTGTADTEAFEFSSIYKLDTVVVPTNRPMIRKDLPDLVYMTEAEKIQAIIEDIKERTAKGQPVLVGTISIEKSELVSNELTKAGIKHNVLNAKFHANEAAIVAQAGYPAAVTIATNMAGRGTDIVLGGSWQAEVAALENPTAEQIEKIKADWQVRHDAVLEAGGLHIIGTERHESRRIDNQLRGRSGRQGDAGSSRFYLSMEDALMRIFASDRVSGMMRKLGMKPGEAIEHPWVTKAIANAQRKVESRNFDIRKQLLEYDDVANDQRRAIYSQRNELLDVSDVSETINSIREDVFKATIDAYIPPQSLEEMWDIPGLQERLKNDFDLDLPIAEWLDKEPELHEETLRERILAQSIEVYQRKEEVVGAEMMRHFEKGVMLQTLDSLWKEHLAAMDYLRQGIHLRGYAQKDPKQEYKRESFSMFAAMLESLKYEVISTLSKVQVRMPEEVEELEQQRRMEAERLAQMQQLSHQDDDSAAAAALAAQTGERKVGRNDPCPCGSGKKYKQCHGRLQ

| SMILES | Percent Effect [1] [%] | Percent Effect [2] [%] | Percent Effect [3] [%] | Percent Effect [4] [%] | Percent Effect (Trypanosoma cruzi) [%] | Percent Effect [5] [%] | Percent Effect [6] [%] | Percent Effect (Homo sapiens) [%] | Percent Effect [7] [%] | Percent Effect [8] [%] | Percent Effect [9] [%] |
| --- | --- | --- | --- | --- | --- | --- | --- | --- | --- | --- | --- |
| CCc1csc(C2CCCN(C(=O)c3c[nH]c(C)n3)C2)n1 (configuration not stated) | -1.65 | 7.79 | -3.3 | 1.9 | 6.18 | -1.78 | -3.88 | -6.54 | 2.91 | 12.2 | -6.32 |
| Cc1csc2c(N3CCC(NCCCc4ccncc4)CC3)ncnc12 | -0.362 | 2.6 | 5.76 | 17.7 | -1.08 | -1.38 | 6.49 | -3.09 | 7.53 | 11.1 | -2.5 |
| Cc1cnc2n(c1=O)C(CC(=O)NCc1cc(-c3cccs3)on1)CS2 (configuration not stated) | -0.436 | 20.8 | 11.4 | -23.7 | 1.28 | 5.81 | 6.79 | 28.9 | 2.12 | 16.7 | -11 |
| COCC1CN(Cc2ccc(C)o2)Cc2cn(C)nc21 (configuration not stated) | -1.58 | 10.7 | -0.404 | 16.5 | -0.965 | -18.5 | 5.13 | -4.89 | 10.4 | 20 | -7.5 |
| CCn1cc2c(n1)CN(C(=O)c1ccncc1)CC2COCC1CC1 (configuration not stated) | 1.97 | 13.3 | -0.804 | 23.2 | -1.74 | -23.5 | 20.9 | -8.6 | 3.12 | 20 | -6.15 |
| CC(C)c1nn(C)c(N(C)C)c1CNCc1ccccc1CN(C)C | -0.693 | 10.5 | -8.08 | 13 | 1.13 | -5.36 | 7.85 | -8.54 | 0.49 | 7.32 | -12.6 |
| Cc1cccc(CN2C[C@H]3OC(=O)N(CCCN4CCOCC4)[C@H]3C2)n1 | -5.71 | 5.33 | 0.534 | 17 | 0.682 | 2.08 | 11.9 | 2.81 | 10.4 | 16.1 | -8.08 |
| O=C(CCN1CCCC1c1cccs1)N1CCc2sccc2C1 (configuration not stated) | 0.699 | -29.7 | -9.71 | 3.83 | -1.6 | -18 | 3.96 | 5.67 | 3.45 | -11.1 | 2.06 |
| O=C(CN1CCCC1Cn1cncn1)NCCc1c(F)cccc1F (configuration not stated) | -9.37 | 18.4 | -9.7 | 10.3 | 11.9 | 0.719 | 7.36 | -5.35 | 5.42 | 18.5 | -10.6 |
| CC(C)c1csc(C2CCCN(C(=O)c3ccc(=O)n(C)n3)C2)n1 (configuration not stated) | -2.9 | 13.5 | -11.4 | -0.23 | -1.86 | 1.74 | 7.3 | 26 | 4.3 | 11.1 | -5.6 |
| COc1cccc2cc(CNCc3ccnc(N4CCOCC4)c3)oc12 | -5.63 | 0 | -16.9 | 3.48 | -6.7 | -6.41 | 10.6 | 26.6 | 1.48 | -11.1 | 3.15 |
| O=C(CN1CCCC1Cn1cncn1)NCCOc1cccc(F)c1 (configuration not stated) | -4.88 | 0 | -3.72 | 14.3 | -0.84 | -2.52 | -3.47 | -2.63 | 0.493 | 1.24 | 5.23 |
| Cc1noc([C@@]23CCO[C@@H]2CCN(CC2CCOCC2)C3)n1 | 2.95 | 8 | 7.01 | 4.21 | -6.76 | -51.4 | 9.91 | 2.92 | 8.33 | 20 | -7.02 |
| CCC1CCCCN1C(=O)c1ccc2[nH]nnc2c1 (configuration not stated) | 0.483 | 0 | -3.81 | -0.908 | -1.17 | 3.33 | 19.5 | 1.34 | 3.96 | -11 | -1.41 |
| O=C(Nc1cc(F)ccc1OCC1CCCO1)c1ccc(O)nc1 (configuration not stated) | -4.33 | 7.79 | 8.03 | -2.88 | 8.91 | -14.5 | 11.4 | -5.06 | 3.81 | 14.1 | -22.2 |
| COCCN(C)C(=O)c1ccc(OC)cc1O | -7.04 | 0 | 0.346 | 2.75 | -4.17 | 2.4 | 18.2 | 8.7 | 4.17 | 8.64 | 3.68 |
| O=S(=O)(c1ccccc1)N1CCC2(CCCN2CC2CCCC2)C1 (configuration not stated) | -2.93 | -21.6 | -3 | 2.91 | -0.489 | 4.78 | 13.3 | -13.9 | 6.49 | 5.13 | 11 |
| CN(CCn1cccn1)S(=O)(=O)N1CCCC1c1ccco1 (configuration not stated) | 1.7 | -5.41 | -2.17 | -0.333 | -5.48 | 9.43 | -3.05 | 13.8 | -0.99 | -6.1 | 3.02 |
| Fc1ccc(-c2nnc(CN3CCOC(Cn4cncn4)C3)o2)cc1 (configuration not stated) | -6.46 | 0 | 1.39 | -4.51 | -2.62 | 3.56 | -2.37 | 19.6 | 0.971 | -14.6 | -2.35 |
| CCc1cc(N[C@H]2CC[C@H](O)CC2)n2nc(C)c(C)c2n1 | -3.74 | 1.39 | 0.211 | -3.49 | -2.82 | -0.442 | 5.09 | -20.9 | -9.47 | 10.3 | -3.52 |
| CCn1c(N)nc2cc(C(=O)NCCc3sccc3C)cnc21 | -4.71 | -2.74 | 1.2 | 24.5 | 5.29 | -2.73 | 28.6 | 8.68 | 3.23 | 20 | -6.44 |
| Cc1ccc(C(=O)N2Cc3ccccc3C2)cc1N1CCNC1=O | -6.25 | 2.67 | 0.516 | 9.14 | 7.89 | -3.12 | 16.2 | -13.9 | 7.1 | 13.6 | -6.92 |
